Test systems include DU-145 prostate; K-562 leukemia; MALME-3M melanoma; MDA-MB-231 breast; RXF 393 renal; SF-268 CNS; SF-295 CNS; SF-539 CNS; UACC-257 melanoma; M14 melanoma; HCT-15 colon; HT29 colon; SNB-75 CNS; SNB-19 CNS; U251 CNS; PC-3 prostate; SK-MEL-5 melanoma; UACC-62 melanoma; LOX IMVI melanoma; SK-MEL-28 melanoma.
Common to all, as to experiment: NCI-60 one-dose screen, 48 h (100 = growth as untreated, 0 = no growth, -100 = all killed)
Holding throughout (details): 10 µM

The values that follow come from PubChem BioAssay (NCI).

About 83,000 compounds went through this panel and 20% of them were active in at least one assay; those are over-represented in the sample as a whole.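 Assay: single dose, 48 h. Readout: percent growth (0 = no net growth; negative = cell death). Active: <10.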 A number with no mark means an inactive call. The source made the active and inactive calls.

As for `COc1c(-c2c3sc(=O)[nH]c3nc3c2c(=O)[nH]n3C(C)C)cc2c(c1OC)OCO2`, the growth in the assay on DU-145 prostate is 108%; in the assay on K-562 leukemia, 86%; in the assay on MALME-3M melanoma, 80.3%; in the assay with MDA-MB-231 breast it was 108%; in the assay on RXF 393 renal, 110%; in the assay on SF-268 CNS, 102%. The growth was 88.3% with SF-295 CNS; 94.8% with SF-539 CNS; 99.7% with UACC-257 melanoma; 93.8% in the assay with M14 melanoma; 99.6% with HCT-15 colon; 102% in the assay on HT29 colon. Also, the growth was 92.7% with SNB-75 CNS; 98.7% in the assay on SNB-19 CNS; 97.9% in the assay with U251 CNS; 92.6% in the assay on PC-3 prostate; 102% with SK-MEL-5 melanoma; 99.4% in the assay on UACC-62 melanoma. The growth in the assay with LOX IMVI melanoma was 92.3%; in the assay on SK-MEL-28 melanoma it was 112%.
For `CC(=O)O[C@H]1CC[C@@]2(C)[C@@H](CC[C@@H]3[C@@H]2CC[C@]2(C)C=C(C=O)C[C@@H]32)C1`, the growth is 49.5% in the assay on DU-145 prostate; 82.3% with K-562 leukemia; 66.8% in the assay with MALME-3M melanoma; 103% in the assay with MDA-MB-231 breast; 120% with RXF 393 renal; 66.6% with SF-268 CNS. For the same compound, the growth in the assay with SF-295 CNS is 97.1%; in the assay with SF-539 CNS, 92.7%; in the assay with UACC-257 melanoma, 98.6%; in the assay on M14 melanoma it was 65.3%; with HCT-15 colon, 27.5%; in the assay on HT29 colon, 31.4%. Further, the growth in the assay on SNB-75 CNS is 69.5%; with SNB-19 CNS, 82.5%; in the assay on U251 CNS, 22.9%; with PC-3 prostate, 62.5%; in the assay on SK-MEL-5 melanoma, 75.7%; with UACC-62 melanoma, 78.8%. In addition, the growth in the assay with LOX IMVI melanoma was -71% (active); in the assay on SK-MEL-28 melanoma, 70%.
For `Cc1ccc(C)c(S(=O)(=O)NC2c3ccccc3Oc3ccccc32)c1`, the growth is 112% with DU-145 prostate; 90% with K-562 leukemia; 93.2% with MALME-3M melanoma; 95.2% in the assay on MDA-MB-231 breast; 91.3% with RXF 393 renal; 95% in the assay on SF-268 CNS. Besides, the growth is 98.1% in the assay with SF-295 CNS; 97.3% in the assay on SF-539 CNS; 109% in the assay with UACC-257 melanoma; 101% in the assay with M14 melanoma; 94% with HCT-15 colon; 88.8% in the assay on HT29 colon. The growth was 91% in the assay on SNB-75 CNS; 102% with SNB-19 CNS; 92.1% in the assay on U251 CNS; 89% in the assay on PC-3 prostate; 101% in the assay with SK-MEL-5 melanoma; 95.1% in the assay on UACC-62 melanoma. Further, the growth in the assay with LOX IMVI melanoma is 94.1%; in the assay with SK-MEL-28 melanoma it was 106%.
As to `CC(C)OCc1cc(CN2CCN(c3cccc(Cl)c3)CC2)c(O)c2ncccc12`, the growth in the assay with DU-145 prostate is 11.8%; in the assay with K-562 leukemia it was 3.38% (active); with MALME-3M melanoma it was -40.6% (active); with MDA-MB-231 breast, -41.9% (active); in the assay on RXF 393 renal it was -14.9% (active); with SF-268 CNS, 5.89% (active). In addition, the growth was -71.8% (active) in the assay with SF-295 CNS; -6.98% (active) in the assay on SF-539 CNS; -36.7% (active) in the assay on UACC-257 melanoma; -17% (active) in the assay on M14 melanoma; 4.08% (active) in the assay with HCT-15 colon; -17.1% (active) with HT29 colon. Moreover, the growth in the assay on SNB-75 CNS was -25.3% (active); in the assay on SNB-19 CNS, 19.6%; with U251 CNS it was -37.8% (active); with PC-3 prostate it was -0.0543% (active); in the assay with SK-MEL-5 melanoma, -85.2% (active); in the assay on UACC-62 melanoma, -61.2% (active). Moreover, the growth in the assay with LOX IMVI melanoma was -73.3% (active); with SK-MEL-28 melanoma, -2.34% (active).
Consider `COc1ccc(-c2cn[nH]c2-c2cc(OC)c(OC)c(OC)c2)cc1`, for which the growth is 4.46% (active) in the assay with DU-145 prostate; 6.36% (active) in the assay with K-562 leukemia; 76.4% in the assay with MALME-3M melanoma; 8.75% (active) in the assay with MDA-MB-231 breast; 14.8% in the assay with RXF 393 renal; 19.7% in the assay with SF-268 CNS. Moreover, the growth is 6.26% (active) in the assay on SF-295 CNS; -32% (active) in the assay on SF-539 CNS; 49.2% in the assay with UACC-257 melanoma; 3.85% (active) in the assay with M14 melanoma; 10.8% in the assay on HCT-15 colon; 3.22% (active) in the assay with HT29 colon. Moreover, the growth is 44.7% in the assay with SNB-75 CNS; 45.5% in the assay on SNB-19 CNS; 16.2% in the assay on U251 CNS; 14.1% with PC-3 prostate; -17.1% (active) in the assay on SK-MEL-5 melanoma; 38% with UACC-62 melanoma. Further, the growth is 27.3% in the assay on LOX IMVI melanoma and 43.6% in the assay with SK-MEL-28 melanoma.
Consider `O=C(Nc1cccc(Cl)c1)Nc1cc2ncncc2cc1OCc1cccc(F)c1`, for which the growth in the assay with DU-145 prostate was 18.9%; in the assay with K-562 leukemia it was 8.22% (active); in the assay with MALME-3M melanoma it was 10.8%; in the assay with MDA-MB-231 breast, 27.2%; in the assay on RXF 393 renal, 31.5%; in the assay with SF-268 CNS, 26.6%. For the same compound, the growth is 7.22% (active) in the assay on SF-295 CNS; 36% in the assay on SF-539 CNS; -34.2% (active) in the assay on UACC-257 melanoma; -18.2% (active) in the assay on M14 melanoma; 0.775% (active) with HCT-15 colon; 0.74% (active) in the assay with HT29 colon. Also, the growth was 21.1% with SNB-75 CNS; 22.9% in the assay with SNB-19 CNS; 6.99% (active) in the assay with U251 CNS; 9.57% (active) in the assay on PC-3 prostate; -88.5% (active) in the assay with SK-MEL-5 melanoma; -18.4% (active) with UACC-62 melanoma. The growth in the assay with LOX IMVI melanoma is 21.4%; in the assay with SK-MEL-28 melanoma, 20.9%.
On to `O=S(=O)(O)C1(O)CCCCC1`, for which the growth in the assay on DU-145 prostate is 54.1%; with K-562 leukemia it was 85.3%; with MALME-3M melanoma, 86.9%; with MDA-MB-231 breast it was 84.4%; in the assay with RXF 393 renal, 89.4%; in the assay on SF-268 CNS, 104%. Also, the growth with SF-295 CNS is 82.5%; in the assay with SF-539 CNS, 84%; in the assay on UACC-257 melanoma it was 102%; with M14 melanoma, 91.2%; in the assay on HCT-15 colon, 87.3%; in the assay with HT29 colon, 59%. Moreover, the growth is 82.3% in the assay on SNB-75 CNS; 87.8% in the assay on SNB-19 CNS; 99.3% in the assay with U251 CNS; 77.6% in the assay with PC-3 prostate; 92.9% in the assay on SK-MEL-5 melanoma; 96.8% in the assay on UACC-62 melanoma. Further, the growth in the assay on LOX IMVI melanoma is 97.7%; in the assay on SK-MEL-28 melanoma, 102%.
Turning to `CNC(=O)c1cc(Oc2ccc(NC(=O)Nc3ccc(Cl)c(OC(C)C)c3)c(F)c2)ccn1`, the growth is 76.8% with DU-145 prostate; 21.8% in the assay on K-562 leukemia; 38.3% in the assay with MALME-3M melanoma; 59.4% in the assay on MDA-MB-231 breast; 87.6% in the assay on RXF 393 renal; 58.3% in the assay with SF-268 CNS. Besides, the growth in the assay with SF-295 CNS was 33.3%; with SF-539 CNS it was 66.9%; in the assay on UACC-257 melanoma, 26.9%; in the assay on M14 melanoma it was 36.1%; with HCT-15 colon, 41.4%; in the assay on HT29 colon, 41.6%. Also, the growth with SNB-75 CNS is 75.3%; in the assay with SNB-19 CNS, 66.3%; in the assay with U251 CNS, 58.8%; in the assay with PC-3 prostate, 32.4%; in the assay with SK-MEL-5 melanoma, 4.12% (active); with UACC-62 melanoma, 34.2%. The growth is 45.2% with LOX IMVI melanoma and 70.7% in the assay on SK-MEL-28 melanoma.
